The source made the active and inactive calls. Rule for the calls: active = hit-call score of the fitted dose curve at least 0.9, where 1 is the maximum; inactive = score below 0.9.
Key:
[1] = read-out: Interleukin 17F (IL17F), IL17F (gene 112744); experiment: BSK_BT_xIL17F: BioMAP Diversity Plus: BT Assay for Interleukin 17F (IL17F) Biomarker Activity (AID 2284243); details: primary human B cells with PBMC
In short: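 Measures secreted IL-17F from a human B cell plus PBMC co-culture at 24 h post-dose by Luminex xMAP, with DMSO defining baseline activity.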

[2] = read-out: Actin alpha 1 (ACTA1), ACTA1 (gene 58); experiment: BSK_MyoF_ACTA1: BioMAP Diversity Plus: MyoF Assay for Actin alpha 1 (ACTA1) Biomarker Activity (AID 2284244); details: primary human lung fibroblasts
In short: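 alpha-SMA levels read by ELISA against DMSO baseline, 24 h post-dose, in primary human lung fibroblasts. Parallel cultures stained with 0.1% SRB after 10% TCA fixation (560 nm) to flag overt cytotoxicity.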

[3] = read-out: Interleukin 2 (IL2), IL2 (gene 3558); experiment: BSK_BT_xIL2: BioMAP Diversity Plus: BT Assay for Interleukin 2 (IL2) Biomarker Activity (AID 2284245); details: primary human B cells with PBMC
In short: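 Secreted IL-2 was read by Luminex xMAP from B cells co-cultured with PBMC (human primary) 24 h post-dosing; activity was analysed as gain of signal relative to DMSO vehicle.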

[4] = read-out: Basic fibroblast growth factor (bFGF), FGF2 (gene 2247); experiment: BSK_MyoF_bFGF: BioMAP Diversity Plus: MyoF Assay for Basic fibroblast growth factor (bFGF) Biomarker Activity (AID 2284246); details: primary human lung fibroblasts
In short: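 bFGF was measured by ELISA in primary human lung fibroblasts 24 h after chemical addition. Signal was analysed as positive-direction change relative to DMSO baseline.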

[5] = read-out: Collagen IV, COL4A1 (gene 1282); experiment: BSK_MyoF_CollagenIV: BioMAP Diversity Plus: MyoF Assay for Collagen IV Biomarker Activity (AID 2284247); details: primary human lung fibroblasts
In short: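 Collagen IV quantified by ELISA in human lung fibroblast cultures 24 h after chemical treatment, with DMSO as baseline. Parallel SRB staining (0.1% SRB after TCA fixation, 560 nm) flags overt cytotoxicity.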

[6] = read-out: Plasminogen activator inhibitor-1 (PAI1), SERPINE1 (gene 5054); experiment: BSK_MyoF_PAI1: BioMAP Diversity Plus: MyoF Assay for Plasminogen activator inhibitor-1 (PAI1) Biomarker Activity (AID 2284256); details: primary human lung fibroblasts
In short: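 Activity reflects increased PAI-1, determined by ELISA and compared with DMSO, in human lung fibroblasts treated for 24 h.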

Decorin, DCN (gene 1634) = experiment: BSK_MyoF_Decorin: BioMAP Diversity Plus: MyoF Assay for Decorin Biomarker Activity (AID 2284265); details: primary human lung fibroblasts
In short: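 Lung fibroblast cultures, 24 h chemical exposure. Decorin by ELISA, positive fitting direction, DMSO baseline.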

[7] = BSK_MyoF_SRB: Viability Assessment in the BioMAP Diversity Plus: MyoF Assay (AID 2284267); details: primary human lung fibroblasts;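 note: total protein by SRB absorbance in parallel cultures as cytotoxicity measure; cells assessed 24 h after compound addition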
In short: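 Cytotoxicity read-out: after 10% TCA fixation, parallel human lung fibroblast cultures were stained with 0.1% SRB at 24 h post-dosing and read at 560 nm; DMSO served as baseline.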

[8] = read-out: Matrix Metallopeptidase 1 (MMP1), MMP1 (gene 4312); experiment: BSK_MyoF_MMP1: BioMAP Diversity Plus: MyoF Assay for Matrix Metallopeptidase 1 (MMP1) Biomarker Activity (AID 2284268); details: primary human lung fibroblasts
In short: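 MMP1 measured by ELISA 24 h after dosing primary human lung fibroblasts; cytotoxicity checked in parallel cultures by sulforhodamine B total-protein staining read at 560 nm.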

[9] = read-out: TIMP metallopeptidase inhibitor 1 (TIMP1), TIMP1 (gene 7076); experiment: BSK_MyoF_TIMP1: BioMAP Diversity Plus: MyoF Assay for TIMP metallopeptidase inhibitor 1 (TIMP1) Biomarker Activity (AID 2284269); details: primary human lung fibroblasts
In short: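 Primary human lung fibroblasts, MyoF multiplex system; chemical exposure 24 h; TIMP-1 by ELISA; positive fitting direction vs DMSO control.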

Measured: AC50

CCCCN(CCCC)C(=O)N(CCCC)CCCC
active: [1] 29 µM | [2] 6.35 µM | [3] 32.5 µM | [4] 10.1 µM | [5] 8.89 µM | [6] 10.7 µM | [7] 11 µM | [8] 7.64 µM | [9] 9.42 µM
inactive: Decorin, DCN (gene 1634)

CC1(C)C2=CCCC(C)(C)[C@]23CC[C@H]1C3
active: [2] 30.9 µM | [6] 35.3 µM | [7] 30.9 µM | [8] 31.2 µM
inactive: all other assays above

CCCCCC(C=O)=Cc1ccccc1
active: [2] 29.5 µM | [8] 28.4 µM
inactive: all other assays above

CCCCOC(=O)CCCCCCCC(=O)OCCCC
inactive: all assays above

C[C@@H]1CCN(C(=O)[C@H](CCCN=C(N)N)NS(=O)(=O)c2cccc3c2NC[C@H](C)C3)[C@@H](C(=O)O)C1
inactive: all assays above

CN(c1nccc(=O)[nH]1)C1CCN(c2nc3ccccc3n2Cc2ccc(F)cc2)CC1
active: [3] 9.2 µM
inactive: all other assays above

CC(C)(N=C=O)c1cccc(C(C)(C)N=C=O)c1
inactive: all assays above

COc1ccc(OC)c(N=Nc2c(O)ccc3ccccc23)c1
active: [1] 5.41 µM | [2] 10.5 µM | [4] 20 µM | [7] 6.83 µM | [8] 10.3 µM | [9] 3.12 µM
inactive: [3] | [5] | [6] | Decorin, DCN (gene 1634)

CC(=O)c1c(C)c([N+](=O)[O-])c(C(C)(C)C)c([N+](=O)[O-])c1C
active: [1] 20 µM
inactive: all other assays above

COc1cc(Cl)c(OC)cc1N
inactive: all assays above

C=C(C)C(=O)OCCOCCOCCOC(=O)C(=C)C
inactive: all assays above
